Measurements published in the supplement of paper PMC10849652.
The full data set covers some 8,800 targets. This sample favours those with a hit. About 0.5% of all pairs of compound and target were hits. A number with no mark means an inactive call.

Each target was assayed with c1ccc([C@@H]2C[C@H]2NC2CCNCC2)cc1 (assay: log2 fold change, soluble protein after heating vs DMSO (PISA); higher = thermal stabilisation; K562 lysate, 10 uM; active = over 0.2 and 3.5 SD of the protein, either way, in both replicates (recomputed)).
Method in brief: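 Pellets of K562 cells were dounce-homogenised in PBS pH 7.4 with 1 mM MgCl2, and the crude extract was held at 1 mg/mL protein for a 30 min treatment with 10 μM compound. Aliquots were heated for 3 min over 48°C-58°C and pooled before NP-40 was added to 0.5% at 4°C. The supernatant from 21,000xg for 90 min was quantified by TMTpro 16plex LC-MS/MS with channel sums equalised. Values are reported from duplicates as log-two fold change in thermal stability relative to solvent controls.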

Sequence of UniProt Q8IUH5 (Q8IUH5 whole entry, looked up): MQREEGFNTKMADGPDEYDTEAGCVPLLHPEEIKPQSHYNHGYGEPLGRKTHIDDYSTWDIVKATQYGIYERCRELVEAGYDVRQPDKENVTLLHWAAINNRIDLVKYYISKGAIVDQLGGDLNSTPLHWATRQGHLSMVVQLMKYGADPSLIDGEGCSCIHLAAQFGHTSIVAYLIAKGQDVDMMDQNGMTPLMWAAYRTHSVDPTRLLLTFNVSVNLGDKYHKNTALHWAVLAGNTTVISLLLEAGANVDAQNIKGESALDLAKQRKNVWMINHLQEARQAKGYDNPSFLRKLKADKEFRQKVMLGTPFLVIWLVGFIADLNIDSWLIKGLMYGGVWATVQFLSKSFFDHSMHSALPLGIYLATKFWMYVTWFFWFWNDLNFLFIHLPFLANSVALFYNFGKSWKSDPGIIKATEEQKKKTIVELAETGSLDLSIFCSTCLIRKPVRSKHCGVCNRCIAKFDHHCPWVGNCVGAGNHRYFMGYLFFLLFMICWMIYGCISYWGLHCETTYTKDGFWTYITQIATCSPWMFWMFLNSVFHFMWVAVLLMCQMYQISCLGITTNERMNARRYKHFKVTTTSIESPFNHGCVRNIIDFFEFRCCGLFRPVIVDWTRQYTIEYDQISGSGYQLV
Sequence of UniProt Q8NI36 (Q8NI36 whole entry, looked up): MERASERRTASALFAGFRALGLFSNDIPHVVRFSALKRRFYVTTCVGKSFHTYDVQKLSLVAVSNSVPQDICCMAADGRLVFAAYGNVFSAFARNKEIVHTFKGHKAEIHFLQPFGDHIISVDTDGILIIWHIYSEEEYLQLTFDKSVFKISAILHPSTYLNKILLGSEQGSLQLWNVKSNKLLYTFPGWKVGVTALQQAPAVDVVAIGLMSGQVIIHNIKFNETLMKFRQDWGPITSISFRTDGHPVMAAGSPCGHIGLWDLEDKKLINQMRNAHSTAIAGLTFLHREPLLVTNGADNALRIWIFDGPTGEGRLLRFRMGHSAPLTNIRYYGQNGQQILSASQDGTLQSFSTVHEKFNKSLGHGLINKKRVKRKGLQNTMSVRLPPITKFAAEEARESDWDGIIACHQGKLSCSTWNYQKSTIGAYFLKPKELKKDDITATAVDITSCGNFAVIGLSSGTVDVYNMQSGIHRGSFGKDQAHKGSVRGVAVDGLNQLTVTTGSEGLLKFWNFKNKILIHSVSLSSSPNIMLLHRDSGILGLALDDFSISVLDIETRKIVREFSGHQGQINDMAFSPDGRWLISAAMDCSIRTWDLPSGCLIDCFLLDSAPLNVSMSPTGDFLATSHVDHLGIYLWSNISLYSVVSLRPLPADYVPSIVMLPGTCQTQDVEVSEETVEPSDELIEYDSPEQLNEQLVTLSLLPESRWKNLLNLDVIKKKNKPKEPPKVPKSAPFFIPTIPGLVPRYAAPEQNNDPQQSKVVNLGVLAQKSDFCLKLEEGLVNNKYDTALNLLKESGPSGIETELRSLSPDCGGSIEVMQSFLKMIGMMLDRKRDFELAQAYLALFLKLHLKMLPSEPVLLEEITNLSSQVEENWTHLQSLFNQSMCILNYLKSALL
Sequence of UniProt Q9UKW4 (Q9UKW4 whole entry, looked up): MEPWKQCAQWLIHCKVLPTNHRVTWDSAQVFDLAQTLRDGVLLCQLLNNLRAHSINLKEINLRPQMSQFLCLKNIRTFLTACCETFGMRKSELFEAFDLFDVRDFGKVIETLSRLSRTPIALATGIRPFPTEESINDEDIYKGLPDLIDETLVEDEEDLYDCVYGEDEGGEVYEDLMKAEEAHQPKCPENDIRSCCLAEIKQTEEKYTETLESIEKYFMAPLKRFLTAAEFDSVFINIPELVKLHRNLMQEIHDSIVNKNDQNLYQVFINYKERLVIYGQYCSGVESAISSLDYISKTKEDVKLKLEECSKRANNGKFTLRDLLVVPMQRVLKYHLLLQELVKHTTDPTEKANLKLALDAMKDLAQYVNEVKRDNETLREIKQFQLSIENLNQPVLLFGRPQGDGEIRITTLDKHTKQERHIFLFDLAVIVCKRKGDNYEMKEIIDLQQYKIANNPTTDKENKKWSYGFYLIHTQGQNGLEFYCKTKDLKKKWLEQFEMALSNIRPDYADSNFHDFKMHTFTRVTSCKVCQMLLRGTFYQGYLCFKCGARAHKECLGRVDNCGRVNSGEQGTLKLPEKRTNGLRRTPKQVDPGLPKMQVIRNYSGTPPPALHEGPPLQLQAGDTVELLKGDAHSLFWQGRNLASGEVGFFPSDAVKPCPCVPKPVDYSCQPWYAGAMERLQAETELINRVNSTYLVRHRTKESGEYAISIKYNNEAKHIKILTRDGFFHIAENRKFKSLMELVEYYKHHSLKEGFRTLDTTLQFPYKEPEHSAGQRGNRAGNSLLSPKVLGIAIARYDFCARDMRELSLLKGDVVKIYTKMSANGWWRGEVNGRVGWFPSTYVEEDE
Sequence of UniProt P42768 (P42768 whole entry, looked up): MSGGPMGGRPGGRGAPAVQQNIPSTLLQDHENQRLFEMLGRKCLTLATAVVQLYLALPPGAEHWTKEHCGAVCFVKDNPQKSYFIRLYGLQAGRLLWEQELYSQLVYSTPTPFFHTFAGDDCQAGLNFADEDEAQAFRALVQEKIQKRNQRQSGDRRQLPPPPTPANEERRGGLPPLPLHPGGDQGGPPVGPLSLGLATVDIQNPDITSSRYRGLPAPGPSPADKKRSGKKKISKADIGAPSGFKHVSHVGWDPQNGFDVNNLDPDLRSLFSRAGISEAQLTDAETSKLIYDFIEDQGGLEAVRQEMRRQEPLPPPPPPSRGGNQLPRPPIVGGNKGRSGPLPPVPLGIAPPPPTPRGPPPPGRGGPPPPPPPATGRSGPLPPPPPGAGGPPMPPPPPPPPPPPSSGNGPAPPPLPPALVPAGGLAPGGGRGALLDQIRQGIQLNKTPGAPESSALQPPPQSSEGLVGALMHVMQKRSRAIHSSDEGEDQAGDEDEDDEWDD
Sequence of UniProt Q9Y6I7 (Q9Y6I7 whole entry, looked up): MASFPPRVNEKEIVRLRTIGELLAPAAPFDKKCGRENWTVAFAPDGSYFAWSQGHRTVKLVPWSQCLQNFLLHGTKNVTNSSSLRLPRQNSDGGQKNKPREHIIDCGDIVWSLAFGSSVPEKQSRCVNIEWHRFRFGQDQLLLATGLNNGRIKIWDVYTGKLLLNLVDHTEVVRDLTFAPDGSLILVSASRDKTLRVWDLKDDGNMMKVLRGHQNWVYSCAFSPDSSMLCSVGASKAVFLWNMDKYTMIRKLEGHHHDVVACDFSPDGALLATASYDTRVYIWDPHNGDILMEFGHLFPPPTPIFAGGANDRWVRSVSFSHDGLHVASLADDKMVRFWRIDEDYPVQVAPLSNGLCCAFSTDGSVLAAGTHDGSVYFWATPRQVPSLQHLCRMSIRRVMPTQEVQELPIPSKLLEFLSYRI
Sequence of UniProt Q86UV5 (Q86UV5 whole entry, looked up): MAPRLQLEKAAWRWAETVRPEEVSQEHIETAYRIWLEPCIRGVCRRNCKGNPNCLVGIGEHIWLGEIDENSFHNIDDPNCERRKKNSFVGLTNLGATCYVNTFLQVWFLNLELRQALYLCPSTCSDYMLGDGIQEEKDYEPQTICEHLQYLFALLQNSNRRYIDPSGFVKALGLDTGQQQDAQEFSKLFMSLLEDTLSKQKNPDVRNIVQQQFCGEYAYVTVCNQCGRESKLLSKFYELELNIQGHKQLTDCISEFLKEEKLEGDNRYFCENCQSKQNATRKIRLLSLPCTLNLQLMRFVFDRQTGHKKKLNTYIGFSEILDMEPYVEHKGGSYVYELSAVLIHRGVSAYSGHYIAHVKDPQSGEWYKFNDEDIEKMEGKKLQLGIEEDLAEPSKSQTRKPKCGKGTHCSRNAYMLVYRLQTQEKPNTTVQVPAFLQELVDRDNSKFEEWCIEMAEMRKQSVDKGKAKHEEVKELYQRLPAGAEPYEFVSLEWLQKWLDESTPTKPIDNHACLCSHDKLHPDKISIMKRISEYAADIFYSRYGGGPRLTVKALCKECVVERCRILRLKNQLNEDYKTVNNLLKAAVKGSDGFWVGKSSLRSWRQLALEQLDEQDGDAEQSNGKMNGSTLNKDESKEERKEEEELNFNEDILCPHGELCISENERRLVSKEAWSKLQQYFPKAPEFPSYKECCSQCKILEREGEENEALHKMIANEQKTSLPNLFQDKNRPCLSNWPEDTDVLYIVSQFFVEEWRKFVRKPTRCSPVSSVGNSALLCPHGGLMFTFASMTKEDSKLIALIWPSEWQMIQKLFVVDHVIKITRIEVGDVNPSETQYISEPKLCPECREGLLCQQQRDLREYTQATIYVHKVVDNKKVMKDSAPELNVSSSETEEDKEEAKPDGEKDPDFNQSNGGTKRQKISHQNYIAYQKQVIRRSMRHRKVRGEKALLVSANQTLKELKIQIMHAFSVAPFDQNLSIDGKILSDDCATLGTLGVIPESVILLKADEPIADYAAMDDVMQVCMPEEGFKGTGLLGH
Sequence of UniProt Q9UL40 (Q9UL40 whole entry, looked up): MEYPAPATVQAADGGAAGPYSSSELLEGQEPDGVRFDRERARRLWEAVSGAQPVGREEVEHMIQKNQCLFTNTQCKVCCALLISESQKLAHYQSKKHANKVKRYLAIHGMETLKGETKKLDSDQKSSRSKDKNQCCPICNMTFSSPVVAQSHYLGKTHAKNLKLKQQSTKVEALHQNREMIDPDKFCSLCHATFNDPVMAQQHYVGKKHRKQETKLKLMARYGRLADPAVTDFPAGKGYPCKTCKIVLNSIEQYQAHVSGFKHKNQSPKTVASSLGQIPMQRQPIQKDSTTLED
Sequence of UniProt P27348 (P27348 whole entry, looked up): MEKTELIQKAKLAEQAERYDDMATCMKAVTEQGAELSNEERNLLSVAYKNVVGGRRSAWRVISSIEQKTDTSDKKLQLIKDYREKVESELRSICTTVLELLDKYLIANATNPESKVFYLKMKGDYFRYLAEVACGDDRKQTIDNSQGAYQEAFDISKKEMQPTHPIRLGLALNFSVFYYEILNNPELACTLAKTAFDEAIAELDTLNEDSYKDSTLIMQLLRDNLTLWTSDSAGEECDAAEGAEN
Sequence of UniProt P63027 (P63027 whole entry, looked up): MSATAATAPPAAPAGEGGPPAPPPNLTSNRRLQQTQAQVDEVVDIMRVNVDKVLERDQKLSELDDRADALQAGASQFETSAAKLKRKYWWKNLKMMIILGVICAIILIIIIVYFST

| Target | log2 fold change |
| --- | --- |
| ZDHHC17 (UniProt Q8IUH5) | -0.578 |
| USP48 (UniProt Q86UV5) | -0.187 |
| ZNF217 (UniProt O75362) | 0 |
| ZYG11A (UniProt Q6WRX3) | -0.012 |
| WAS (UniProt P42768) | 0.053 |
| ZNF346 (UniProt Q9UL40) | -0.086 |
| ZFPM1 (UniProt Q8IX07) | 0.078 |
| VPS41 (UniProt P49754) | 0.13 |
| ZC3H11A (UniProt O75152) | 0.063 |
| ZBTB40 (UniProt Q9NUA8) | -0.432 (active) |
| VPS72 (UniProt Q15906) | -0.035 |
| UNC13A (UniProt Q9UPW8) | -0.966 |
| WSB1 (UniProt Q9Y6I7) | -0.036 |
| WDR91 (UniProt A4D1P6) | 0.026 |
| UTRN isoform 2 (UniProt P46939) | 0.062 |
| WIPI2 isoform 6 (UniProt Q9Y4P8) | -0.073 |
| WDR36 (UniProt Q8NI36) | 0.035 |
| WIPI1 (UniProt Q5MNZ9) | -0.031 |
| VAC14 (UniProt Q08AM6) | 0.001 |
| VAMP2 (UniProt P63027) | 0.081 |
| VAV3 isoform 4 (UniProt Q9UKW4) | -0.391 |
| ZNF845 (UniProt Q96IR2) | 0.083 |
| ZSCAN21 (UniProt Q9Y5A6) | -0.074 |
| YWHAQ (UniProt P27348) | 0.181 |
| ZNF598 isoform 3 (UniProt Q86UK7) | 0.025 |
